Screens from PubChem.
PL synth Enamine: phospholipid synthesis inhibitors, CHO cells, primary screen, ZR-82 cells, Enamine library, screen 3 | ZR-82 CHO cells, pyrene fatty acid UV survival, CellTiter Blue; peroxisome-deficient CHO-K1 mutant line; plus DGAT-1, DGAT-2 and ACAT inhibitors | calls only at 10 µM | 0.4% of 20,000 active | AID 1347385, 2020;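 active = cell survival signal 2 SD away from solvent-only control wells, confirmed on one or two retests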;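 also: 3 h compound exposure then viability read about one day after UV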
* = called active by the depositor; i = inactive; + = active, no number. The entries come from a sample that favours hits as a whole.

SMILES	PL synth Enamine
COc1cc(-c2nc3c([nH]2)-c2cccc4cccc-3c24)cc(OC)c1OC	i
Cc1cc(C)c2c(=O)[nH]c(=S)[nH]c2n1	i
CCOC(=O)c1c(NC(=O)C(C)(C)C)sc2c1CCC2	i
O=C(/C=C/c1cccs1)NC1CCCC1	i
Cc1nnc(Sc2nc(CN3CCOCC3)nc3sc(C)c(C)c23)s1	i
Cc1ccc(NP(=O)(/C=C2\N(C)c3ccccc3C2(C)C)c2ccccc2)cc1C (centres undefined)	i
Cc1ccc(-c2csc(=NC(C)C)n2/N=C/c2ccc(Cl)cc2)cc1C	+
CN1/C(=C\C=Nc2ccc(I)cc2)C(C)(C)c2ccccc21	i
Clc1ccc(NN=C2c3ccccc3-c3ccccc32)cc1	i
O=[N+]([O-])c1cc(S(=O)(=O)Nc2cc(Cl)ccc2F)ccc1F	i
CC(C)(C)NCC(O)COC1C2CC3CC(C2)CC1C3 (centres undefined)	i
CN1/C(=C\C=Nc2ccccc2I)C(C)(C)c2ccccc21	i
O=[N+]([O-])c1ccc(N/N=C/c2ccc(-n3nncc3C34CC5CC(CC(C5)C3)C4)cc2)cc1	+
OCCn1c(CSc2nnnn2C2CC2)nc2ccc(Cl)cc21	i
CN(C)c1ccc(N=Nc2ccc([N+](=O)[O-])cc2C(F)(F)F)cc1	+
COc1ccc(NS(=O)(=O)c2cc(Br)ccc2Br)cc1OC	i
Oc1cn(-c2ccccc2)nn1	i
Cc1cc(Sc2nc(N)ncc2[N+](=O)[O-])ncn1	i
CSc1ccccc1N=C/C=C1/N(C)c2ccccc2C1(C)C	i
Fc1ccc(NC(=S)NNc2ccnc3cc(Cl)ccc23)cc1	i
CCn1c(-c2ccc(C)cc2)csc1=Nc1c(C)cc(C)cc1C	i
CCOC(=O)c1c(N)sc(C(N)=O)c1C	i
O=[N+]([O-])c1ccc(N=Nc2ccc(NCC(F)(F)C(F)F)cc2)c(Cl)c1	+
CC1C/C(=N\NC(=O)C(N)=O)CC(C)(C)C1 (centres undefined)	i
CN(Cc1ccc2c(c1)OCCO2)S(=O)(=O)c1ccc(F)c(F)c1F	i
SMILES	PL synth Enamine
Cc1nc(N)sc1N=Nc1cc(C(F)(F)F)ccc1Cl	+
O=[N+]([O-])c1ccc(Cl)c(S(=O)(=O)Nc2ccc(SC(F)F)cc2)c1	i
Nc1[nH]c(=O)[nH]c(=O)c1N=Nc1ccc2c(c1)OCCO2	i
CN=c1scc(-c2cc3ccccc3o2)n1/N=C/c1cccc(C(F)(F)F)c1	i
C=CCOC(=O)CC1Sc2ccccc2NC1=O (centres undefined)	i
C=CCN1C(=O)/C(=N\N=C\c2c[nH]c3ccccc23)c2ccccc21	+
Cc1ccc(-c2csc(/C=C/c3ccc(C(C)C)cc3)n2)cc1	i
CCOC(=O)c1c(N)oc(C)c1C(C)=O	i
FC(F)Oc1ccc(NC(=S)NC2CCCCCCC2)cc1	+
NC(=O)C1CCCCN1C(=S)NC1CC2CCC1C2 (centres undefined)	i
Nc1nc(-c2ccccc2)c(N=Nc2ccc3c(c2)OCO3)s1	+
CN(C)S(=O)(=O)c1ccc(N=Nc2sc(N)nc2-c2cc(F)ccc2F)cc1	i
CC1CCc2c(sc3ncnc(Oc4ccc(Br)cc4Br)c23)C1 (centres undefined)	i
c1ccc2cc(OCc3nc4ccccc4[nH]3)ccc2c1	i
c1ccc2c(N=Nc3c4[nH]c5ccccc5nc-4c4ccccc34)cccc2c1	i
